Assay results published in PubChem BioAssay (Tox21).
“And” between values parts separate entries of the source, which are not always exact repeats. Identical values can stand only once. Records with an inconclusive call do not appear. A call without a number means that no potency is given here. Some structures have more than one record in an assay (separate samples or runs), and their calls can disagree. The source made the active and inactive calls. Unless noted, calls follow the shape of the dose curve; as a rule, active = well fitted curve in the direction sought with a large enough effect in the repeat runs; inconclusive = weak or mixed curves; inactive = no such curve, though single readings can be large; an effect the other way counts as inactive or inconclusive.

Legend:
[1] = qHTS assay to identify small molecule antagonists of the estrogen related receptor (ERR) signaling pathway from Tox21 library - cell viability counter screen (AID 1224834); also: nearly all actives have a fitted effect of over 30% in size; also: potency is read from the fitted curve at half-maximal effect
Procedure, shortened: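 Multiplexed viability counter screen in ERR cells: 17.5 h compound exposure at 37 C, CellTiter-Fluor added, 30 min at 37 C/5% CO2, fluorescence read.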

[2] = biological target: Luciferin 4-monooxygenase (Photinus pyralis) (UniProt P08659); assay: qHTS assay to identify small molecule inhibitors of firefly luciferase (AID 1224835); also: nearly all actives have a fitted effect of over 25% in size; also: potency is read from the fitted curve at half-maximal effect
Procedure, shortened: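 Quantitative HTS format; KM concentrations of both substrates. Purified P. pyralis FLuc activity quantified from luminescence images.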

[3] = qHTS assay to identify small molecule agonists of the constitutive androstane receptor (CAR) signaling pathway - cell viability counter screen (AID 1224836); also: nearly all actives have a fitted effect of over 45% in size; also: potency is read from the fitted curve at half-maximal effect
Procedure, shortened: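 HepG2 cells stably carrying hCAR and a CYP2B6-2.2kb reporter; 15-concentration compounds plus PK11195 (final 0.75 uM), 23 hr at 37 C/5% CO2. Viability read by CellTiter-Fluor fluorescence.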

[4] = qHTS assay to identify small molecule antagonists of the estrogen related receptor signaling pathway with the pleiotropic PPARgamma coactivator (PGC) from Tox21 10K library - cell viability counter screen (AID 1224840; active = well fitted cell-killing curve with a large enough effect in the repeat runs, not every such curve was filed as active; also: nearly all actives have a fitted effect of over 40% in size; also: potency is read from the fitted curve at half-maximal effect)
Procedure, shortened: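 Fluorescence read-out of CellTiter-Fluor viability reagent, added after cells had been exposed to compound in DMSO for 17.5 h at 37 C; 30 min development at 37 C/5% CO2. Cells: PGC/ERR line, 2,000/well.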

[5] = biological target: Thyrotropin receptor (Homo sapiens) (UniProt P16473); assay: qHTS assay to identify small molecule agonists of the thyroid stimulating hormone receptor (TSHR) signaling pathway (AID 1224843; calls by dose curve; also: nearly all actives have a fitted effect of over 45% in size)
Procedure, shortened: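 Using 15 concentrations per compound in triplicate, cAMP production was monitored in TSHR-HEK293 cells after 30 min compound incubation at RT; HTRF reagents followed, with fluorescence intensity recorded after 1 h.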

[6] = qHTS assay to identify small molecule agonists of the hypoxia (HIF-1) signaling pathway - cell viability counter screen (AID 1224844; calls by dose curve; also: nearly all actives have a fitted effect of over 50% in size; also: potency is read from the fitted curve at half-maximal effect)
Procedure, shortened: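 CellTiter-Glo luminescence read-out, 30 min RT, taken in the same wells as the beta-lactamase HRE reporter assay; HRE-bla ME-180 cells, 0.5% dialyzed FBS, 17 hr compound treatment at 37C, 5% CO2.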

[7] = qHTS assay to identify small molecule agonists of the hypoxia (HIF-1) signaling pathway (AID 1224846; active = well fitted activation curve with a large enough effect in the signal ratio in the repeat runs, not every such curve was filed as active; the % refers to the signal ratio)
Procedure, shortened: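 Beta-lactamase FRET read-out (CCF4-AM substrate) from ME-180 cells carrying an HRE-driven bla reporter, after 17 hrs compound exposure at 37C/5% CO2. Cells were seeded at 2,000 per well in 0.5% dialyzed FBS medium and preincubated 5 hrs.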

[8] = qHTS assay to identify small molecule agonists of H2AX - cell viability counter screen (AID 1224847; calls by dose curve; also: nearly all actives have a fitted effect of over 30% in size; also: potency is read from the fitted curve at half-maximal effect)
Procedure, shortened: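 CHO-K1 cells plated overnight at 37C, then exposed 3 h at 37C to compounds at 15 concentrations (0.76% DMSO final). Viability by CellTiter-Glo luminescence after 30 min at room temperature.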

[9] = qHTS RealTime-Glo MT Cell Viability Assay in HepG2 cells - 24 hour (AID 1224867); also: nearly all actives have a fitted effect of over 50% in size
Procedure, shortened: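 qHTS, HepG2, 600 cells/well, RealTime-Glo (NanoLuc + prosubstrate) added with cells; 5 h preincubation; DMSO compound addition; 37 C; luminescence at 0/8/16/24/32/40 h.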

[10] = qHTS RealTime-Glo MT Cell Viability Assay in HEK293 cells - 32 hour (AID 1224868); also: nearly all actives have a fitted effect of over 50% in size; also: potency is read from the fitted curve at half-maximal effect
Procedure, shortened: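 Assay medium contained NanoLuc luciferase plus cell-permeant prosubstrate, added with HEK293 cells at 600 cells/well. After 5 h at 37 C/5% CO2 compounds were added; plates stayed at 37 C for 40 h with serial luminescence reads.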

[11] = A CellTox Green Cytotoxicity Assay to monitor cytotoxicity in HEK293 cells - 0 hour (AID 1224869); also: nearly all actives have a fitted effect of over 50% in size
Procedure, shortened: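 Read-out: fluorescence of a cell-impermeant cyanine dye staining DNA of dead cells, proportional to cytotoxicity. HEK293, 600 cells/well with reagent, compound (23 nL DMSO) added after 5 h; reads at 0, 8, 16, 24, 32, 40 h.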

[12] = biological target: Nuclear receptor subfamily 1 group I member 3 (Homo sapiens) (UniProt Q14994); assay: qHTS assay to identify small molecule antagonists of the constitutive androstane receptor (CAR) signaling pathway (AID 1224838);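 also: HepG2 cells stably expressing hCAR with CYP2B6 luciferase reporter stimulated by CITCO; nearly all actives have a fitted effect of over 40% in size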; also: potency is read from the fitted curve at half-maximal effect
Procedure, shortened: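 Read-out: ONE-Glo luciferase luminescence after 30 min at room temperature. HepG2-CYP2B6-hCAR double-stable cells, compounds in 15-point titration plus 50 nM CITCO final, 24 h at 37 C/5% CO2.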

[13] = biological target: Nuclear receptor subfamily 1 group I member 3 (Homo sapiens) (UniProt Q14994); assay: qHTS assay to identify small molecule agonists of the constitutive androstane receptor (CAR) signaling pathway (AID 1224839); also: nearly all actives have a fitted effect of over 15% in size; also: potency is read from the fitted curve at half-maximal effect;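 as to activation: HepG2 cells stably carrying human CAR and a CYP2B6 luciferase reporter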
Procedure, shortened: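 HepG2 cells stably co-transfected with hCAR and a CYP2B6-2.2kb luciferase reporter; compounds at 15 concentrations with 0.75 uM PK11195 present. After 24 hr at 37 C, luciferase read by ONE-Glo luminescence.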

[14] = qHTS assay to identify small molecule antagonists of the constitutive androstane receptor (CAR) signaling pathway - cell viability counter screen (AID 1224837); also: nearly all actives have a fitted effect of over 45% in size
Procedure, shortened: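 Read-out: CellTiter-Fluor fluorescence after 23 hr at 37 C/5% CO2. Cells: HepG2 double-stable for hCAR and CYP2B6-2.2kb. Compounds tested at 15 concentrations in the presence of CITCO, final concentration 50 nM.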

[15] = qHTS assay to identify small molecule agonists of H2AX (AID 1224845; active = well fitted activation curve with a large enough effect in the signal ratio in the repeat runs, not every such curve was filed as active; the % refers to the signal ratio)
Procedure, shortened: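 Wild-type CHO-K1 cells plated overnight, then exposed 3 hr at 37C to compounds at 15 concentrations (0.76% DMSO). Lysed, then HTRF anti-pH2AX(S139)-cryptate/anti-H2AX-d2 detection after 24 hr at room temperature; emissions 665 and 620 nm.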

[16] = qHTS assay to identify small molecule antagonists of the estrogen related receptor signaling pathway with the pleiotropic PPARgamma coactivator (PGC) from Tox21 10K library (AID 1224841; call rule not given here)
Procedure, shortened: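 Luminescence read-out (One-Glo luciferase reagent, 30 min at room temperature) from PGC/ERR cells exposed to DMSO-dissolved test compounds for 18 h at 37 C; cells, 2,000 per well, had been preincubated 6 h before compound transfer.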

[17] = qHTS assay to identify small molecule agonists of the estrogen related receptor signaling pathway with the pleiotropic PPARgamma coactivator (PGC) from Tox21 10K library (AID 1224842); also: nearly all actives have a fitted effect of over 15% in size
Procedure, shortened: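 PGC/ERR reporter cells (NTP line) were seeded 2,000 per well, rested 6 h at 37 C/5% CO2, then pin-dosed with compounds in DMSO for 18 h at 37 C; luciferase read by One-Glo luminescence after 30 min at room temperature.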

[18] = qHTS assay to identify small molecule antagonists of the estrogen related receptor (ERR) signaling pathway from Tox21 library (AID 1224848); also: nearly all actives have a fitted effect of over 50% in size
Procedure, shortened: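 Tox21 10K compounds in DMSO tested for ERR pathway antagonism in NTP's ERR cell line; 18 h, 37 C exposure; ONE-Glo luminescence.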

[19] = qHTS assay to identify small molecule agonists of the estrogen related receptor (ERR) signaling pathway from Tox21 library (AID 1224849; calls by dose curve; also: nearly all actives have a fitted effect of over 15% in size); settings: ERR reporter cell line, ONE-Glo luciferase, 18 h; at 92.4 µM (top of the series)
Procedure, shortened: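 Luminescence readout (ONE-Glo, 30 min RT) after 18 h compound exposure at 37 C of NTP-supplied ERR reporter cells; cells were plated 6 h before compound addition by pin tool.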

Sequence of Nuclear receptor subfamily 1 group I member 3 (Homo sapiens) (Q14994 whole entry, looked up): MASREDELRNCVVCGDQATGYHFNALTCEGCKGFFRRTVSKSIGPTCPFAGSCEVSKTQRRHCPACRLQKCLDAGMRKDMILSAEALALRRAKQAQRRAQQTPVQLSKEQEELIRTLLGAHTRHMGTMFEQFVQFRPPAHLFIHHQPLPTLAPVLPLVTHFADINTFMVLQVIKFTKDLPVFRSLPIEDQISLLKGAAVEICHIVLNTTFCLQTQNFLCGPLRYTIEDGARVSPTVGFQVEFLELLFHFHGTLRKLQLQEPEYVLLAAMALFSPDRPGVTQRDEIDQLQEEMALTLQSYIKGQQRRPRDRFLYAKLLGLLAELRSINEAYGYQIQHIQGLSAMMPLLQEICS
Sequence of Luciferin 4-monooxygenase (Photinus pyralis) (P08659 whole entry, looked up): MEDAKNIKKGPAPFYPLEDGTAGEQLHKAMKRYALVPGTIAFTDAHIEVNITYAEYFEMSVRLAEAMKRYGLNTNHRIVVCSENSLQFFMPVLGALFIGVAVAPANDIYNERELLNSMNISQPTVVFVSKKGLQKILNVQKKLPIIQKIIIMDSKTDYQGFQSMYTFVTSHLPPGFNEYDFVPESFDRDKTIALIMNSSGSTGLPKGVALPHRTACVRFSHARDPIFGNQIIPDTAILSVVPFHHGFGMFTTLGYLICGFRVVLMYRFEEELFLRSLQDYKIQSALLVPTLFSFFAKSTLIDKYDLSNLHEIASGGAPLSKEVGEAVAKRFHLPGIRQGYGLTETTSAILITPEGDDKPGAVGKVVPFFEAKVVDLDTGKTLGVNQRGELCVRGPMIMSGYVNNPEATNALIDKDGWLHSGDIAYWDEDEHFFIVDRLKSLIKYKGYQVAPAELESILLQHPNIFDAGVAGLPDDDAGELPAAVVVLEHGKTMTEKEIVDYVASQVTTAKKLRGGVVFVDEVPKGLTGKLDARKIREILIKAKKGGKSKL
Sequence of Thyrotropin receptor (Homo sapiens) (P16473 whole entry, looked up): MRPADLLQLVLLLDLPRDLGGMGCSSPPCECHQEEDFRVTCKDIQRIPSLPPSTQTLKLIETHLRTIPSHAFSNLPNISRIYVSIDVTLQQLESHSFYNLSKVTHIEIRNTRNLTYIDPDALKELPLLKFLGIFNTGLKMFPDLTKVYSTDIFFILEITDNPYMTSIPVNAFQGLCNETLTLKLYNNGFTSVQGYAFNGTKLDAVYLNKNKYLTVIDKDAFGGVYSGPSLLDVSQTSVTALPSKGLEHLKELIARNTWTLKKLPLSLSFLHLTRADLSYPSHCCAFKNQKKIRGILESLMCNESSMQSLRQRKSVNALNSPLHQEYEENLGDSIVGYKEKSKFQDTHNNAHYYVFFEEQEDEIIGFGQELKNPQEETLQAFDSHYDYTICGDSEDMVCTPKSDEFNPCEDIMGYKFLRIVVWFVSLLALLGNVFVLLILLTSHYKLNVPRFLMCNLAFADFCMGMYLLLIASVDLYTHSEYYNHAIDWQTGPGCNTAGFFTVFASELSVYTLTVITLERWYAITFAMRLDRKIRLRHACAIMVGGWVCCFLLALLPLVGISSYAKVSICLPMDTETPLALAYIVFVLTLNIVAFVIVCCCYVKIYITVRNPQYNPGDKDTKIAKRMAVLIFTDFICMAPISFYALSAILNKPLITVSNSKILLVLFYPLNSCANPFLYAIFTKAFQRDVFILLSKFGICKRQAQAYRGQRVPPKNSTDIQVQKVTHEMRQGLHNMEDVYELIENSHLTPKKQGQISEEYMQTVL

SMILES | Potency [1] | Potency [2] | Potency [3] | Potency [4] | Potency [5] | Potency [6] | outcome [7] | Potency [8] | Potency [9] | Potency [10] | Potency [11] | Potency [12] | Potency [13] | Potency [14] | Potency [15] | Potency [16] | Potency [17] | Potency [18] | activity change, positive = activation [19]
Cc1ccc(N)c(S(=O)(=O)O)c1 | inactive | inactive | inactive | inactive | inactive | inactive | inactive | inactive | inactive | inactive | inactive |  |  |  |  |  |  |  | 
CN(C)c1ccc(C(=N)c2ccc(N(C)C)cc2)cc1 | 24 µM (active) and 20.9 µM (active) | 55.7 µM (active) and inactive | 24 µM (active) and 23.4 µM (active) | 30.3 µM (active) and 20.9 µM (active) |  | inactive | inactive | 39.6 µM (active) and 24.4 µM (active) |  | 3.05 µM (active) and 2.97 µM (active) | inactive | 52.4 µM (active) | inactive |  |  |  |  |  | 
Cc1cc(NS(=O)(=O)c2ccc(N)cc2)no1 | inactive |  | inactive | inactive | inactive | inactive |  | inactive | inactive | inactive | inactive | inactive | inactive | inactive |  |  |  |  | 
CC(=O)Nc1ccc(C(=O)O)cc1 | inactive | inactive | inactive | inactive | inactive | inactive | inactive | inactive | inactive | inactive | inactive | inactive | inactive |  | inactive |  |  |  | 
C=C1C2CCC(C2)C1(C)C (configuration not stated) | inactive | inactive | inactive | inactive | inactive | inactive | inactive | inactive | inactive | inactive | inactive | inactive | inactive |  |  | inactive | inactive | inactive | 
O=S(=O)(O)c1cc(S(=O)(=O)O)c2c(N=Nc3ccccc3)c(O)ccc2c1 | 54.7 µM (active) and 34.4 µM (active) | inactive |  |  | inactive | inactive | inactive | inactive | inactive | inactive | inactive | inactive | inactive |  |  |  |  |  | 
O=C(c1ccc(O)cc1)c1ccc(O)cc1O | inactive | 71.8 µM (active) and 39.9 µM (active) | inactive | inactive | inactive |  | inactive |  | inactive | inactive | inactive | inactive | 27.6 µM (active) and 54.5 µM (active) |  | inactive |  |  |  | 
CS(=O)(=O)c1ccc([C@@H](O)[C@@H](CO)NC(=O)C(Cl)Cl)cc1 | inactive | inactive | inactive | inactive |  | inactive |  | inactive | inactive | inactive | inactive | inactive | inactive |  | inactive |  |  |  | 
CC1=C(/C=C/C(C)=C/C=C/C(C)=C/CO)C(C)(C)CCC1 | inactive | inactive | inactive | inactive |  | inactive | inactive | inactive | inactive | inactive | inactive | inactive |  |  |  | inactive | inactive | inactive | -2.72% (inactive) and -18.5% (inactive)
CC(C)n1c(/C=C/[C@@H](O)C[C@@H](O)CC(=O)O)c(-c2ccc(F)cc2)c2ccccc21 | inactive |  | inactive | inactive |  | inactive | inactive | inactive | inactive | inactive | inactive |  |  |  |  |  |  |  | 
COC(=O)c1ccc(C(=O)OC)cc1 | 24.7 µM (active) and inactive | 32.1 µM (active) and inactive |  | 24.7 µM (active) and inactive | inactive | 4.96 µM (active) and inactive | inactive | inactive | inactive | 39.4 µM (active) and inactive | inactive | 6.95 µM (active) and inactive | inactive |  |  |  |  |  | 
NCCc1ccc(O)c(O)c1 | 54.6 µM (active) and inactive | inactive | inactive | inactive |  | inactive |  | inactive | inactive | inactive | inactive |  |  |  |  |  |  |  | 
CCCCCCCCCCCCOCC1CO1 (configuration not stated) |  | inactive | inactive | inactive | inactive | inactive | inactive | inactive | inactive | inactive | inactive | inactive | inactive | inactive | inactive | inactive | inactive | inactive | 
Clc1cc(Cl)c(Cl)cc1Cl | inactive | inactive | inactive | inactive |  | inactive | inactive | inactive | inactive | inactive | inactive |  |  |  | inactive | inactive | inactive | inactive | 
C=C(C)C(=O)OCCC[Si](OC)(OC)OC | inactive | inactive | inactive | inactive | inactive | inactive | inactive | inactive | inactive | inactive | inactive |  |  |  | inactive |  |  |  | 
OCC#CCO | inactive | inactive | inactive | inactive | inactive | inactive | inactive | inactive | inactive | inactive | inactive |  |  |  | inactive |  |  |  | 
CC(C)(C)C(=O)C1C(=O)c2ccccc2C1=O | 60.5 µM (active) and 43.3 µM (active) | 31.4 µM (active) |  | 48.1 µM (active) and inactive | inactive | inactive | inactive | 88.9 µM (active) and 56.6 µM (active) | inactive | inactive | inactive | inactive |  |  |  |  |  |  | 
OC1CCCC1 | inactive | inactive | inactive | inactive | inactive | inactive | inactive | inactive | inactive | inactive | inactive | inactive | inactive |  | inactive | inactive | inactive | inactive | 
